D1 antag: blocks dopamine activation of the human D1 receptor; HEK293 TREx D1 cells, calcium flux, dopamine EC80; active compounds read low; activity change, negative = inhibition, % at 10 µM; actives 3.2% (n = 360,000); AID 504652; in the data active = activity change below about -30%; note: % is set by controls: 0 for no effect and ±100 for the full control effect
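Cells carrying a force-coupled, tetracycline-inducible human D1 receptor report calcium flux. Each well gets a 10 s baseline, compound with 180 s monitoring, then an EC80 dopamine stimulus with a second 180 s kinetic read.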
D1 potentiator: human D1 dopamine receptor positive modulation; actives 0.036% (n = 360,000); AID 504651; HEK293 TREx D1 cells, calcium flux, dopamine EC20 potentiation; potentiation, % at 10 µM; in the data active = potentiation above about 30%; note: 0% is about no effect
TRHR agonist: activates the human TRH receptor; TRHR cells, calcium flux fluo-8, FDSS agonist mode; activation, % at 2 µM; actives 0.18% (n = 360,000); AID 493084; note: 0% is about no effect
Target sequence (P34981 whole entry, looked up): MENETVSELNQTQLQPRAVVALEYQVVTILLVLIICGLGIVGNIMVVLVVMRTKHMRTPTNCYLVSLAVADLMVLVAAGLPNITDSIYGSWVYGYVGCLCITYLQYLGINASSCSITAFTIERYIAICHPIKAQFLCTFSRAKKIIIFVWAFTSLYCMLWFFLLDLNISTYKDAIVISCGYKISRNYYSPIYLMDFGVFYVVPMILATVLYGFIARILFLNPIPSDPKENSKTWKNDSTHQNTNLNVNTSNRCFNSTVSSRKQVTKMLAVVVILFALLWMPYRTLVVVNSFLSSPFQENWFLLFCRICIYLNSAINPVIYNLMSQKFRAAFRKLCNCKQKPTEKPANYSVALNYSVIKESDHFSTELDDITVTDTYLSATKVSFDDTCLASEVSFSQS
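Fluo-8-loaded TRHR cells; 10 s baseline, compound added, kinetic Ca2+ fluorescence read 1/s, agonist mode.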
D1 ag: agonists of human D1 dopamine receptor; AID 504660; actives 1% (n = 360,000); HEK293 T-REx D1 cells, calcium flux, agonist mode; P21728; activation, % at 2 µM; note: 0% is about no effect
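Tetracycline-induced HEK293 TREx D1 cells, force-coupled to calcium signalling, were dye-loaded with a no-wash calcium kit. Compound was pin-added after a 10 s baseline. Fluorescence was read kinetically at 1 cycle/s for 180 s, with calcium rises flagged as agonism.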
TRHR PAM: TRH receptor (human) allosteric enhancement; TRHR cells, fluo-8 calcium fluorescence, EC20 TRH enhancement; actives 0.66% (n = 360,000); AID 493056; P34981; enhancement, % at 2 µM; in the data active = enhancement above about 30%; note: 0% is about no effect
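TRHR-expressing cells loaded with fluo-8 calcium dye were read kinetically (ex 480/em 530) during compound addition, then stimulated with an EC20 of TRH (10 nM final). Enhancement of the Gq-mediated intracellular calcium response was scored.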
Starred values were filed as active, the others as inactive; · = no result shown; ! = not active in a repeat. An excerpt weighted towards active compounds, which were near 4.7% of everything screened. Cut-off read from the data, not from the text of the source, unless noted: active = activation above about 30%; inactive = the rest.

SMILES | D1 antag | D1 potentiator | TRHR agonist | D1 ag | TRHR PAM
OCCCNc1nc(-c2ccc(Cl)cc2)nnc1-c1ccc(Br)cc1 | -40.1* | -11.7 | 0.2 | 3.5 | 21.0
COc1ccc(C(=O)Nc2ccc3c(c2)nc(CCNC(C)=O)n3C)cc1 | -4.8 | 0.6 | 1.1 | 3.0 | 31.2*
Cc1c(C(=O)NNC(=S)Nc2ccc(S(N)(=O)=O)cc2)oc2ccccc12 | 18.3 | -1.8 | 0.0 | 2.9 | -2.4
CCN(c1ccccc1)S(=O)(=O)c1ccc(Cl)c(C(=O)OCC(=O)NC(=O)C(C)C)c1 | -34.0* | -1.3 | 1.2 | 4.1 | 0.0
COC(=O)c1c(NC(=O)c2ccco2)sc2c1CCN(C(C)C)C2 | -17.0 | -0.5 | 21.8 | 32.7* | -3.7
O=C(CSc1nc2cc(C(=O)NC3CCCC3)ccc2c(=O)n1CC1CCCO1)c1cccc(Cl)c1 (stereo not given) | -36.9* | -3.8 | 0.4 | 5.9 | -0.9
Cc1cc(/C=C2\C(=N)N3N=C(C(C)C)SC3=NC2=O)c(C)n1Cc1ccccc1 | -40.0* | -1.7 | 1.2 | 111.7* | -2.6
Cc1ccc(SCCC(=O)Nc2ccc(Br)c(C)c2)cc1 | -33.4* | -10.6 | -0.5 | 9.7 | -0.9
OCC1(CCOc2ccccc2)CCN(Cc2ccncc2)CC1 | 32.3 | -5.2 | 0.0 | -0.1 | -3.5
Cc1ccc(C(=O)COC(=O)CCS(=O)(=O)c2ccccc2)cc1[N+](=O)[O-] | -3.4 | -7.2 | -0.8 | 1.2 | 1.0
COc1cccc(-c2ccc3c(N)c(C(=O)Nc4ccc(Cl)cc4F)sc3n2)c1 | -30.6* | -2.1 | 2.0 | 7.5 | -1.7
Cc1c(/C=N/NC(=O)c2cccs2)c2ccccc2n1Cc1ccccc1Cl | -99.4* | -9.9 | 0.1 | 2.0 | -5.8
CCCCC(CC)CNC(=O)c1cccs1 (stereo not given) | -62.0* | -2.2 | 0.1 | -0.8 | 1.9
Cc1nn(C(C)C(=O)N2CCN(c3ccc(F)cc3)CC2)c(=O)c2c1sc1ccccc12 (stereo not given) | 5.4 | -0.6 | 0.6 | 3.4 | 4.3
C/C(=N/NC(=O)c1ccco1)c1ccc(Br)s1 | -31.3* | -8.1 | -1.0 | 0.9 | 0.3
Cc1ccc(-n2c(=O)c3oc4ccccc4c3n(CC(=O)Nc3ccc(F)c(Cl)c3)c2=O)cc1C | 2.4 | -2.8 | 1.1 | 1.9 | 2.9
CCOc1ccc2nc(N3CCCC(C(=O)Nc4cccc(Cl)c4C)C3)sc2c1 (stereo not given) | 2.9 | -2.8 | -0.1 | 1.3 | 2.0
Cc1ccccc1CN(C)C(=O)COC(=O)CSc1ccc([N+](=O)[O-])cc1 | -32.8* | -5.3 | -0.1 | 14.4 | 1.3
C=CCc1ccc(OCC(O)CN2CCCCC2)c(OC)c1 (stereo not given) | -6.0 | -6.6 | -0.1 | 2.1 | -0.2
CCS(=O)(=O)c1ncc(Cl)c(C(=O)Nc2ccc(S(=O)(=O)N(C)c3ccccc3)cc2)n1 | -60.7*! | -18.1 | 0.7 | 1.7 | -10.6
COc1ccc(CN2CCC(CO)(CCOc3ccccc3)CC2)cc1C | 16.5 | -1.9 | 3.6 | 48.0* | 4.1
COc1cc(/C=N/NC(N)=O)ccc1OC(=O)c1ccco1 | -34.6* | -2.8 | 0.3 | 4.4 | -2.1
Nc1c(C(=O)C2CC2)sc2nc(-c3cccs3)cc(C(F)(F)F)c12 | -6.0 | 0.4 | 52.9* | 173.5* | 9.5
Cc1cccc(Cc2c(C)nc3nc(SCc4ccccc4F)nn3c2C)c1 | 21.6 | 0.6 | 1.2 | 5.7 | -4.3
O=C(C1CCN(c2ncnc3c2nc2n3CCCCC2)CC1)N1CCN(c2cccc(Cl)c2)CC1 | -30.6*! | -2.5 | -0.9 | 7.5 | 6.0
SMILES | D1 antag | D1 potentiator | TRHR agonist | D1 ag | TRHR PAM
COc1cc(NC(=O)c2ccc3c(c2)OCO3)c2ncccc2c1 | -30.7* | 3.1 | 0.6 | 1.7 | -4.2
CCOC(=O)c1sc(NC(=O)Nc2ccccc2Cl)cc1C | -38.7* | -6.5 | 0.6 | 14.5 | 2.9
CC(C)CCNC(=O)c1cnc2sc(N3CCCCC3)nn2c1=O | -10.6 | 3.4 | -0.2 | 2.6 | 3.2
COCCCN1C(=O)c2[nH]nc(-c3ccccc3O)c2C1c1ccc(OC)cc1 (stereo not given) | -18.2 | 2.2 | -0.8 | -0.1 | 3.5
COc1ccc(C(OCC(O)CNCCc2ccc(S(N)(=O)=O)cc2)c2ccc(OC)cc2)cc1 (stereo not given) | 16.4 | 4.3 | 2.5 | 9.5 | -4.2
Cc1cccc(N(C)c2nc3ccc(C)cc3n3cnnc23)c1 | 0.3 | -7.0 | -0.2 | -0.1 | -5.6
Cc1nn(C)c2c1c(C(F)(F)F)cc(=O)n2C(C)C(=O)N1CCN(c2ccccc2)CC1 (stereo not given) | -9.1 | -5.3 | -0.2 | 1.3 | 1.0
COc1ccc(Cn2c(SCc3ccc(C(=O)NC4CCCCC4)cc3)nc3cccnc32)cc1 | 5.8 | 4.4 | 1.4 | 6.5 | 7.5
COc1ccc(CCNC(=O)C2CCN(c3ccc(N4CCOCC4)nn3)CC2)c(OC)c1 | -32.8* | -3.7 | -0.4 | -0.5 | 2.9
Cc1ccc(Cn2nc(C)c(NC(=O)c3cc(C)no3)c2C)cc1 | -78.5* | · | -0.5 | 2.2 | -1.7
COc1ccc(OC)c(-c2cc(C(=O)Nc3ccc(C)c(C)c3)no2)c1 | -8.1 | -1.9 | 0.8 | 5.0 | -7.7
CCOC(=O)C1CCN(CC(C)(C)NS(=O)(=O)c2ccc(Cl)cc2)CC1 | -31.3* | -11.6 | 0.1 | 1.8 | 1.1
CCCN1C(=O)c2[nH]nc(-c3ccccc3O)c2C1c1cccc(OCc2ccccc2)c1 (stereo not given) | 3.3 | 2.1 | -0.1 | 2.2 | 21.1
CCNC(=O)C1CCCN(c2nnc(C)c3c(C)n(-c4ccc(C)cc4)nc23)C1 (stereo not given) | 1.8 | -0.9 | -0.6 | 3.7 | 1.8
CC(C)=CC(=O)Nc1ccc(S(=O)(=O)Nc2ccccn2)cc1 | 9.5 | -13.9 | 0.3 | 0.2 | 36.8*
CCOC(=O)c1ccc(OC(=O)c2cn(-c3cccc(OC)c3)c(=O)c3ccccc23)cc1 | 21.5 | -3.2 | 1.3 | 5.8 | -14.0
O=C(COC(=O)CCC1CCCC1)Nc1ccc(F)cc1 | 20.3 | · | 0.4 | 4.3 | 2.6
c1ccc2[nH]c3cc4ncnc4cc3nc2c1 | -0.8 | 3.2 | 14.4 | 32.9* | 9.7
CN1C(=O)/C(=C/C=C2/CCCN2C)N(C)C1=S | -10.7 | 2.7 | -1.8 | 5.4 | -0.2
O=C(Nc1ccncc1)C1CCN(S(=O)(=O)c2cccs2)CC1 | 2.6 | -5.5 | 0.4 | 4.6 | 1.0
Cc1noc(C)c1C(=O)OCC(=O)c1cc(C)n(Cc2ccccc2Cl)c1C | -37.5* | -11.7 | -0.3 | 6.0 | -5.5
CCOc1ccccc1OCCN1CCCC1 | -33.6* | -1.1 | 0.3 | 5.8 | -7.7
COc1ccc(OC)c(/C=C/C(=O)OCC(=O)Nc2ccc(Cl)c(S(=O)(=O)N(C)C)c2)c1 | -34.6* | 3.1 | -0.4 | 7.4 | 0.0
CCOC(=O)c1cc(-c2ccc(F)cc2)n(CCC(=O)NCc2ccc(C)cc2)c1C | 2.2 | -4.3 | 0.7 | 6.2 | 0.6
CC(C)c1ccc(S(=O)(=O)N2CCN(C(=O)c3cccc(F)c3)CC2)cc1 | -67.8* | -2.0 | 0.5 | 0.2 | -9.1

Screens from PubChem.
